{"source": "PubChem BioAssay (NCI)", "note": "About 83,000 compounds went through this panel and 20% of them were active in at least one assay; those are over-represented in the sample as a whole.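 Cells were grown in 96-well plates and exposed to the test compound at a single concentration for 48 hours; results are reported as percent growth, with values below 10 considered active.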 Values without a mark were called inactive. The source made the active and inactive calls.", "data": [{"system": "786-0 renal", "assay": "NCI-60 one-dose screen, 48 h (100 = growth as untreated, 0 = no growth, -100 = all killed)", "conditions": "10 µM unless noted", "values": [{"smiles": "O=C1C=Cc2ncccc2C1=O", "growth": "103%"}, {"smiles": "COc1cc2c(cc1OC)C(=O)/C(=C/c1cc(-c3ccc4c(c3)OCO4)n[nH]1)C2", "growth": "-89.8% (active)"}, {"smiles": "CCN(CC)CCCCCCNc1ccnc2cc(Cl)ccc12", "growth": "90.9%"}, {"smiles": "COC(c1ccccc1)(c1ccccc1)c1ccccc1", "growth": "93%"}, {"smiles": "CC(CNc1nc(Nc2ccc(Cl)c(Cl)c2)nc(C(Cl)(Cl)Cl)n1)N(C)C", "note": "(stereo unspecified)", "growth": "-77.3% (active)"}, {"smiles": "COc1cccc2c1C(=O)c1c(O)c3c(c(O)c1C2=O)C[C@@](O)(C(=O)CO)C[C@@H]3OC1C[C@H](N)[C@H](O)[C@H](C)O1", "note": "(stereo partly specified)", "growth": "6.46% (active)"}, {"smiles": "NC(=O)[C@@H]1CC2CCC1C2", "note": "(stereo partly specified)", "growth": "101%"}, {"smiles": "COc1cc2[nH]c(C(=O)c3cc(OC)c(OC)c(OC)c3)c(N)c2cc1C#CCO", "growth": "40.8%"}, {"smiles": "CN(C)c1ccc(N=C2C=CC(=O)C=C2)cc1", "growth": "98.4%"}, {"smiles": "COc1ccc(C(=O)c2cc(OC)c(OC)c(OC)c2)cc1/C=C/C(=O)c1cc(OC)c(OC)c(OC)c1", "growth": "104%"}, {"smiles": "Nc1c(C(=O)Nc2cccc(Br)c2)sc2nc3c(cc12)C(=O)CCC3", "growth": "51.8%"}, {"smiles": "O=C1NC(=Nc2ccc(S(=O)(=O)Nc3nccs3)cc2)S/C1=C\\c1coc2ccccc2c1=O", "growth": "111%"}, {"smiles": "COc1ccc(C(=O)/C=C/c2cc(-c3cc(OC)c(OC)c(OC)c3)n[nH]2)cc1OC", "growth": "-34.7% (active)"}, {"smiles": "COc1cc2[nH]c(C(=O)c3cc(OC)c(OC)c(OC)c3)c(N)c2cc1C#CC1CC1", "growth": "38.7%"}, {"smiles": "O=C(NC1=CC(=O)c2ccccc2C1=O)c1ccccc1", "growth": "39.9%"}, {"smiles": "COC(=O)c1cc(=O)nc(N/N=C/c2ccc(C)cc2)s1", "growth": "103%"}, {"smiles": "COc1cc(C(=O)/C=C/c2cc(-c3ccc4c(c3)OCO4)n[nH]2)cc(OC)c1OC", "growth": "12.8%"}, {"smiles": "O=C(/C=C\\c1ccc2c(c1)OCO2)/C=C/c1ccc2c(c1)OCO2", "growth": "64.6%"}, {"smiles": "COc1cc(-c2cc(-c3nc4cc(Cl)c(Cl)cc4[nH]3)[nH]n2)cc(OC)c1OC", "growth": "87.4%"}, {"smiles": "COC1=C(Br)C(=O)C(OC)=C(Br)C1=O", "growth": "103%"}, {"smiles": "COc1ccc2c(c1)C/C(=C\\c1cc(-c3ccc4c(c3)OCO4)n[nH]1)C2=O", "growth": "106%"}, {"smiles": "CC(C)(C)c1ccc(OP(=S)(N/N=C/c2ccccc2O)Oc2ccc(C(C)(C)C)cc2)cc1", "growth": "68.6%"}, {"smiles": "OCC12CCCC(CO)(COC1)C2O", "note": "(stereo unspecified)", "growth": "112%"}, {"smiles": "COc1ccc(-c2cc(/C=C/C(=O)c3ccc(N)cc3)[nH]n2)cc1", "growth": "17.8%"}, {"smiles": "O=c1c(CNc2ccc(S(=O)(=O)Nc3ncccn3)cc2)coc2ccccc12", "growth": "102%"}, {"smiles": "NC(Cc1ccc(O)cc1)C(=O)N/N=C/c1ccccc1O", "note": "(stereo unspecified)", "growth": "104%"}, {"smiles": "COc1ccc2c(c1)C/C(=C\\c1cc(-c3cc(OC)c(OC)c(OC)c3)n[nH]1)C2=O", "growth": "95.9%"}, {"smiles": "O=c1c(CNc2ccc(S(=O)(=O)Nc3nccs3)cc2)coc2ccccc12", "growth": "103%"}, {"smiles": "Nc1c(C(=O)Nc2cccc(Cl)c2)sc2ncc(Cl)cc12", "growth": "85.4%"}, {"smiles": "CCN(CC)CCCCCNc1cc(OC(=O)c2ccccc2)cc2cccnc12", "growth": "100%"}, {"smiles": "Fc1ccc2nc(-c3cc(-c4ccc5c(c4)OCO5)n[nH]3)[nH]c2c1", "growth": "56.8%"}, {"smiles": "C#Cc1cc2c(N)c(C(=O)c3cc(OC)c(OC)c(OC)c3)[nH]c2cc1OC", "growth": "46.8%"}, {"smiles": "Cc1cc(Cl)c2c(N(C)C)cccc2n1", "growth": "102%"}, {"smiles": "COc1ccc(/C=C2\\N=C(c3ccccc3)N(c3cc(OC)c(OC)cc3C(=O)N3N=C(C)CC3=O)C2=O)cc1", "growth": "98.9%"}, {"smiles": "COc1ccc2nc(-c3c(-c4ccccc4)nc4ncccn34)[nH]c2c1", "growth": "103%"}, {"smiles": "O=C1C=C(C(O)c2ccc(O)cc2)C(=O)c2ccccc21", "note": "(stereo unspecified)", "growth": "106%"}, {"smiles": "Cc1ccc(-c2nc3ccc(Cl)cc3c(=O)n2N2C(=O)CSC2c2ccccc2Cl)cc1", "note": "(stereo unspecified)", "growth": "70%"}, {"smiles": "NS(=O)(=O)c1ccc(CCNC(=O)/C=C/c2ccc(Cl)cc2)cc1", "growth": "102%"}]}, {"system": "COLO 205 colon", "assay": "NCI-60 one-dose screen, 48 h (100 = growth as untreated, 0 = no growth, -100 = all killed)", "conditions": "10 µM unless noted", "values": [{"smiles": "O=C1C=Cc2ncccc2C1=O", "growth": "54%"}, {"smiles": "COc1cc2c(cc1OC)C(=O)/C(=C/c1cc(-c3ccc4c(c3)OCO4)n[nH]1)C2", "growth": "7.58% (active)"}, {"smiles": "CCN(CC)CCCCCCNc1ccnc2cc(Cl)ccc12", "growth": "9.2% (active)"}, {"smiles": "COC(c1ccccc1)(c1ccccc1)c1ccccc1", "growth": "123%"}, {"smiles": "CC(CNc1nc(Nc2ccc(Cl)c(Cl)c2)nc(C(Cl)(Cl)Cl)n1)N(C)C", "note": "(stereo unspecified)", "growth": "-77.7% (active)"}, {"smiles": "COc1cccc2c1C(=O)c1c(O)c3c(c(O)c1C2=O)C[C@@](O)(C(=O)CO)C[C@@H]3OC1C[C@H](N)[C@H](O)[C@H](C)O1", "note": "(stereo partly specified)", "growth": "-81.6% (active)"}, {"smiles": "NC(=O)[C@@H]1CC2CCC1C2", "note": "(stereo partly specified)", "growth": "107%"}, {"smiles": "COc1cc2[nH]c(C(=O)c3cc(OC)c(OC)c(OC)c3)c(N)c2cc1C#CCO", "growth": "-35.8% (active)"}, {"smiles": "CN(C)c1ccc(N=C2C=CC(=O)C=C2)cc1", "growth": "36.3%"}, {"smiles": "COc1ccc(C(=O)c2cc(OC)c(OC)c(OC)c2)cc1/C=C/C(=O)c1cc(OC)c(OC)c(OC)c1", "growth": "95.5%"}, {"smiles": "Nc1c(C(=O)Nc2cccc(Br)c2)sc2nc3c(cc12)C(=O)CCC3", "growth": "-11.2% (active)"}, {"smiles": "O=C1NC(=Nc2ccc(S(=O)(=O)Nc3nccs3)cc2)S/C1=C\\c1coc2ccccc2c1=O", "growth": "113%"}, {"smiles": "COc1ccc(C(=O)/C=C/c2cc(-c3cc(OC)c(OC)c(OC)c3)n[nH]2)cc1OC", "growth": "-65.7% (active)"}, {"smiles": "COc1cc2[nH]c(C(=O)c3cc(OC)c(OC)c(OC)c3)c(N)c2cc1C#CC1CC1", "growth": "8.48% (active)"}, {"smiles": "O=C(NC1=CC(=O)c2ccccc2C1=O)c1ccccc1", "growth": "48%"}, {"smiles": "COC(=O)c1cc(=O)nc(N/N=C/c2ccc(C)cc2)s1", "growth": "114%"}, {"smiles": "COc1cc(C(=O)/C=C/c2cc(-c3ccc4c(c3)OCO4)n[nH]2)cc(OC)c1OC", "growth": "32.3%"}, {"smiles": "O=C(/C=C\\c1ccc2c(c1)OCO2)/C=C/c1ccc2c(c1)OCO2", "growth": "110%"}, {"smiles": "COc1cc(-c2cc(-c3nc4cc(Cl)c(Cl)cc4[nH]3)[nH]n2)cc(OC)c1OC", "growth": "46.8%"}, {"smiles": "COC1=C(Br)C(=O)C(OC)=C(Br)C1=O", "growth": "110%"}, {"smiles": "COc1ccc2c(c1)C/C(=C\\c1cc(-c3ccc4c(c3)OCO4)n[nH]1)C2=O", "growth": "105%"}, {"smiles": "CC(C)(C)c1ccc(OP(=S)(N/N=C/c2ccccc2O)Oc2ccc(C(C)(C)C)cc2)cc1", "growth": "79.7%"}, {"smiles": "OCC12CCCC(CO)(COC1)C2O", "note": "(stereo unspecified)", "growth": "107%"}, {"smiles": "COc1ccc(-c2cc(/C=C/C(=O)c3ccc(N)cc3)[nH]n2)cc1", "growth": "7.56% (active)"}, {"smiles": "O=c1c(CNc2ccc(S(=O)(=O)Nc3ncccn3)cc2)coc2ccccc12", "growth": "105%"}, {"smiles": "NC(Cc1ccc(O)cc1)C(=O)N/N=C/c1ccccc1O", "note": "(stereo unspecified)", "growth": "123%"}, {"smiles": "COc1ccc2c(c1)C/C(=C\\c1cc(-c3cc(OC)c(OC)c(OC)c3)n[nH]1)C2=O", "growth": "109%"}, {"smiles": "O=c1c(CNc2ccc(S(=O)(=O)Nc3nccs3)cc2)coc2ccccc12", "growth": "119%"}, {"smiles": "Nc1c(C(=O)Nc2cccc(Cl)c2)sc2ncc(Cl)cc12", "growth": "79.6%"}, {"smiles": "CCN(CC)CCCCCNc1cc(OC(=O)c2ccccc2)cc2cccnc12", "growth": "17.3%"}, {"smiles": "Fc1ccc2nc(-c3cc(-c4ccc5c(c4)OCO5)n[nH]3)[nH]c2c1", "growth": "84.7%"}, {"smiles": "C#Cc1cc2c(N)c(C(=O)c3cc(OC)c(OC)c(OC)c3)[nH]c2cc1OC", "growth": "-16.3% (active)"}, {"smiles": "Cc1cc(Cl)c2c(N(C)C)cccc2n1", "growth": "105%"}, {"smiles": "COc1ccc(/C=C2\\N=C(c3ccccc3)N(c3cc(OC)c(OC)cc3C(=O)N3N=C(C)CC3=O)C2=O)cc1", "growth": "112%"}, {"smiles": "COc1ccc2nc(-c3c(-c4ccccc4)nc4ncccn34)[nH]c2c1", "growth": "108%"}, {"smiles": "O=C1C=C(C(O)c2ccc(O)cc2)C(=O)c2ccccc21", "note": "(stereo unspecified)", "growth": "100%"}, {"smiles": "Cc1ccc(-c2nc3ccc(Cl)cc3c(=O)n2N2C(=O)CSC2c2ccccc2Cl)cc1", "note": "(stereo unspecified)", "growth": "66.6%"}, {"smiles": "NS(=O)(=O)c1ccc(CCNC(=O)/C=C/c2ccc(Cl)cc2)cc1", "growth": "110%"}]}]}
